Data on 39 compounds can be found in PubChem BioAssay.

Each structure is given as a SMILES string. Results with a measured potency or affinity are listed apart. Activity calls are given as the source filed them. Unless noted, the rule behind the calls is not given here.

Sequence of Calcium-dependent protein kinase 1 (Plasmodium falciparum (isolate 3D7)) (P62344 whole entry, looked up): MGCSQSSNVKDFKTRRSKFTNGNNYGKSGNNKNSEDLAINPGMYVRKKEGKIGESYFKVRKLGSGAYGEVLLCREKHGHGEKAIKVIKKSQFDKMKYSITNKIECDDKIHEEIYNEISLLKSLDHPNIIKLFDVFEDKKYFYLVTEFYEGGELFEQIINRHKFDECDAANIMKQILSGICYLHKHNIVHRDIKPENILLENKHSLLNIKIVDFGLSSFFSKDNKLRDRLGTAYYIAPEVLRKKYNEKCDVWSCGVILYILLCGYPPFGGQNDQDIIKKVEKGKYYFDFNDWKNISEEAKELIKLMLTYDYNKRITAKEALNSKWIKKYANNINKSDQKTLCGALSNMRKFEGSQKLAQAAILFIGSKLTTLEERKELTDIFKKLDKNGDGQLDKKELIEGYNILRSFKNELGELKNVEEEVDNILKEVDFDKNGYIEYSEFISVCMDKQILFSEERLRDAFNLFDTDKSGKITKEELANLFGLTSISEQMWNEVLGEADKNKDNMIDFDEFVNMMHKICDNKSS

One assay addresses Calcium-dependent protein kinase 1 (Plasmodium falciparum (isolate 3D7)) (UniProt P62344). Description: PfCDPK1 kinase inhibitors, biochemical, TCAMS library (AID 1159585; cut-off not given, nearly all actives have IC50 up to about 0.98 µM;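 note: inhibitors leave more ATP so luminescence rises with inhibition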). Particulars: recombinant PfCDPK1, Kinase-Glo ATP depletion luminescence. On the technique in general: Kinase-Glo reads ATP consumption through a luciferase reaction.
With `OCC1CCN(Cc2ccc(-c3ccc(-c4nc5ccc(F)cc5[nH]4)cc3)cc2)CC1`, the outcome was inactive.
Regarding `COc1cc(NC(=O)Nc2ccc([N+](=O)[O-])cc2OC)c(OC)cc1Cl`, the result was inactive.
On to `COc1cc(C)nc2ccc(NC(=O)Nc3ccc4nc(C)cc(OC)c4c3)cc12`, for which the result was inactive.
As for `CC(C)C[C@H](NC(=O)c1cccc(F)c1)C(=O)N[C@H](/C=N/NC(=O)c1ccccc1)CCc1ccccc1`, the result was inactive.
The same measure, in the same setting: with `Nc1ccn([C@@H]2O[C@H](COC(c3ccccc3)(c3ccccc3)c3ccccc3)[C@@H](O)[C@@H]2O)c(=O)n1` the entry was “inactive”; with `N#Cc1ccc2c(c1)CCN(CCC1CCC(NC(=O)c3cc4ccc(Cl)cc4[nH]3)CC1)C2` (stereo not drawn), “inactive”; with `Cc1cccc(-c2nc(Nc3ccncc3)c3ccc([N+](=O)[O-])cc3n2)n1`, “inactive”.
Turning to `CC(C)C[C@H](NC(=O)c1ccc(OCCN2CCOCC2)cc1)C(=O)N[C@H](/C=N/NC(=O)OC(C)(C)C)CCc1ccccc1`, the result was inactive.
For the compound `CC(C)CCNC(=O)C1Cc2c([nH]c3cc(Br)ccc23)C2(CCN(Cc3ccccc3)CC2)N1` (stereo not drawn), the outcome was inactive.
With `O=C(/C=C/c1ccc(Cl)c(Cl)c1)N1CCN(C(=O)Nc2ccc(F)c(Cl)c2)CC1`, the outcome was inactive.
Turning to `COc1ccc(CCN2CC[C@H](Nc3nc(-c4ccc(F)c(F)c4)nc4ccccc34)C2)cc1S(N)(=O)=O`, the outcome was inactive.
Consider `O=[N+]([O-])c1cccc(NC(=S)N2CCCN(Cc3ccc(F)cc3F)CC2)c1`, for which the outcome was inactive.
As for `N#Cc1ccc(NC(=NC2CCCc3ccccc32)Nc2ccc(-c3ccccc3)cc2)c(O)c1` (stereo not drawn), the outcome was inactive.
Still for that read-out and setting: under `Fc1cccc(COc2ccc(-n3ccc4c(NCCCn5ccnc5)ncnc43)cc2Cl)n1` stands “inactive”; under `Cc1ccc(Nc2nccc(Nc3ccc4c(C)[nH]nc4c3)n2)cc1F`, “inactive”.
Still for that read-out and setting: with `CCCC(CC)n1ccc2c3c(N)nc(N)nc3ccc21` (stereo not drawn) the entry was “inactive”.
Consider `COc1ccc2nccc([C@@H](O)CN3CCC(NC(=O)c4ccc(Cl)c([N+](=O)[O-])c4)CC3)c2c1`, for which the result was inactive.
Same read-out and setting: with `COc1ccc2nc(C)cc(Nc3ccc(Oc4ccc5ccccc5c4)c(Cl)c3)c2c1` the entry was “inactive”; with `Cc1cc(F)ccc1Nc1nc(N(C)c2ccccc2)c2cc(OCCCN(C)C)ccc2n1`, “inactive”; with `O=[N+]([O-])c1cc2c(cc1C=NNc1nc(Nc3ccccc3)nc(Nc3ccccc3)n1)OCO2`, “inactive”.
On the same count and under the same terms, with `Cn1c(=O)c2nc(-c3ccc(Cl)cc3)nnc2n(CCCC#N)c1=O` the entry was “inactive”.
On to `CCOC(=O)c1c(-c2ccccc2)[nH]c2c(sc3ccccc32)c1=O`, for which the outcome was inactive.
For `CCCC1N=C(N)N=C(N)N1c1cccc(C(F)(F)F)c1` (stereo not drawn), the result was inactive.
As to `Cc1cccc(CNc2nc(C)cc(N[C@@H](Cc3ccccc3)C(=O)NCCOc3ccccc3)n2)c1`, the result was inactive.
Regarding `Fc1ccc(Nc2ccnc3cc(-c4ccc(CNCCN5CCOCC5)o4)ccc23)c(Cl)c1`, the outcome was inactive.
For the compound `CCNc1cc(C(=O)N[C@@H](Cc2ccccc2)[C@H](O)CNC2CCC(C(C)(C)C)CC2)cc(N2CCCC2=O)c1` (stereo partly drawn), the outcome was inactive.
Turning to `Cc1ccc(-c2nnc(-c3ccc(C(=O)NC4CCN(Cc5ccc(C#N)cc5)CC4)cc3)o2)cc1Br`, the result was inactive.
Regarding `O=C(Nc1cc(F)cc(F)c1)N1CCOC(CCN2CCC3(CCc4ccccc43)CC2)(c2ccc(Cl)c(Cl)c2)C1` (stereo not drawn), the outcome was inactive.
Regarding `CCCC(CNCc1cccc(I)c1)CNc1cc(=O)c2ccccc2[nH]1` (stereo not drawn), the outcome was inactive.
Turning to `COc1ccc2nccc([C@@H](O)CN3CC[C@H](NCc4nc5c(cc4F)SCC(=O)N5)[C@H](F)C3)c2c1`, the result was inactive.
On the same count and under the same terms, with `Cc1ccc(F)c(C(=O)Nc2cccc(-c3nn4ccccc4c3-c3ccnc(Nc4cccc(F)c4)n3)c2)c1F` the entry was “inactive”; with `Cc1cc(C(=O)OCC(N)=O)c(C)n1-c1ccc(F)cc1`, “inactive”; with `Cc1cccc2[nH]c(-c3ccc(-c4cccc(CNCCN(C)C)c4)cc3)nc12`, “inactive”.
On the same count and under the same terms, under `CNC(=O)c1ccccc1Nc1nc(Nc2cccnc2)ncc1C` stands “inactive”; under `CCCOc1ccc(C(F)(F)F)cc1NC(=O)c1nc2nc(C)cc(C)n2n1`, “inactive”; under `COc1ccc2ncc(F)c(CCN3C[C@H](CNCc4ccc5oc(=O)ccc5c4)[C@H](O)C3)c2n1`, “inactive”.
In the case of `CC(Oc1ccc(Cl)cc1)C(=O)Nc1cc(C(F)(F)F)ccc1-n1cncn1` (stereo not drawn), the outcome was inactive.
`Cc1ncc(CN2CCC(C(=O)Nc3ccc(-c4nc5ccccc5o4)cc3)CC2)s1`: the result was inactive.
With `CC(C)(CNC(=O)[C@@H]1CCCN(CCOc2ccc(Cl)cc2)C1)c1nc(-c2ccc(Cl)c(O)c2)c(-c2ccncc2)[nH]1`, the outcome was inactive.

The target of a further assay is Plasmodium falciparum protein kinase 6 (PK6, PF3D7_1337100) (UniProt Q8IDW1). Description: PfPK6 kinase inhibitors, biochemical, TCAMS library (AID 1159586). As to conditions: recombinant PfPK6, Kinase-Glo ATP depletion luminescence.
Sequence of Plasmodium falciparum protein kinase 6 (PK6, PF3D7_1337100) (Q8IDW1 1-305): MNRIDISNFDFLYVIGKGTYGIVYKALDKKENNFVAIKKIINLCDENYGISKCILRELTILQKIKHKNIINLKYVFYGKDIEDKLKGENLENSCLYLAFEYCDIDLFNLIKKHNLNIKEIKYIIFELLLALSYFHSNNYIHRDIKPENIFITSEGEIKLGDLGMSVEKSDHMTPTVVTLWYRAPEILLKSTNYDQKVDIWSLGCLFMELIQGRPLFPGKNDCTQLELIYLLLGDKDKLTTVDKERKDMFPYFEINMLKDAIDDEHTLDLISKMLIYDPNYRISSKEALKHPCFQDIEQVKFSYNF
As to `OCC1CCN(Cc2ccc(-c3ccc(-c4nc5ccc(F)cc5[nH]4)cc3)cc2)CC1`, the outcome was inactive.
Consider `COc1cc(NC(=O)Nc2ccc([N+](=O)[O-])cc2OC)c(OC)cc1Cl`, for which the outcome was inactive.
As for `COc1cc(C)nc2ccc(NC(=O)Nc3ccc4nc(C)cc(OC)c4c3)cc12`, the result was inactive.
For the compound `CC(C)C[C@H](NC(=O)c1cccc(F)c1)C(=O)N[C@H](/C=N/NC(=O)c1ccccc1)CCc1ccccc1`, the outcome was inactive.
Same read-out and setting: with `Nc1ccn([C@@H]2O[C@H](COC(c3ccccc3)(c3ccccc3)c3ccccc3)[C@@H](O)[C@@H]2O)c(=O)n1` the entry was “inactive”; with `N#Cc1ccc2c(c1)CCN(CCC1CCC(NC(=O)c3cc4ccc(Cl)cc4[nH]3)CC1)C2` (stereo not drawn), “inactive”.
As for `Cc1cccc(-c2nc(Nc3ccncc3)c3ccc([N+](=O)[O-])cc3n2)n1`, the result was inactive.
As for `CC(C)C[C@H](NC(=O)c1ccc(OCCN2CCOCC2)cc1)C(=O)N[C@H](/C=N/NC(=O)OC(C)(C)C)CCc1ccccc1`, the outcome was inactive.
For `CC(C)CCNC(=O)C1Cc2c([nH]c3cc(Br)ccc23)C2(CCN(Cc3ccccc3)CC2)N1` (stereo not drawn), the result was inactive.
Same read-out and setting: with `O=C(/C=C/c1ccc(Cl)c(Cl)c1)N1CCN(C(=O)Nc2ccc(F)c(Cl)c2)CC1` the entry was “inactive”; with `COc1ccc(CCN2CC[C@H](Nc3nc(-c4ccc(F)c(F)c4)nc4ccccc34)C2)cc1S(N)(=O)=O`, “inactive”.
Take `O=[N+]([O-])c1cccc(NC(=S)N2CCCN(Cc3ccc(F)cc3F)CC2)c1`: the outcome was inactive.
On the same count and under the same terms, with `N#Cc1ccc(NC(=NC2CCCc3ccccc32)Nc2ccc(-c3ccccc3)cc2)c(O)c1` (stereo not drawn) the entry was “inactive”.
On to `Fc1cccc(COc2ccc(-n3ccc4c(NCCCn5ccnc5)ncnc43)cc2Cl)n1`, for which the outcome was inactive.
Turning to `Cc1ccc(Nc2nccc(Nc3ccc4c(C)[nH]nc4c3)n2)cc1F`, the result was inactive.
For `CCCC(CC)n1ccc2c3c(N)nc(N)nc3ccc21` (stereo not drawn), the outcome was inactive.
Take `COc1ccc2nccc([C@@H](O)CN3CCC(NC(=O)c4ccc(Cl)c([N+](=O)[O-])c4)CC3)c2c1`: the outcome was inactive.
In the case of `COc1ccc2nc(C)cc(Nc3ccc(Oc4ccc5ccccc5c4)c(Cl)c3)c2c1`, the result was inactive.
As to `Cc1cc(F)ccc1Nc1nc(N(C)c2ccccc2)c2cc(OCCCN(C)C)ccc2n1`, the outcome was inactive.
As to `O=[N+]([O-])c1cc2c(cc1C=NNc1nc(Nc3ccccc3)nc(Nc3ccccc3)n1)OCO2`, the result was inactive.
For `Cn1c(=O)c2nc(-c3ccc(Cl)cc3)nnc2n(CCCC#N)c1=O`, the result was inactive.
In the case of `CCOC(=O)c1c(-c2ccccc2)[nH]c2c(sc3ccccc32)c1=O`, the outcome was inactive.
Same read-out and setting: with `CCCC1N=C(N)N=C(N)N1c1cccc(C(F)(F)F)c1` (stereo not drawn) the entry was “inactive”; with `Cc1cccc(CNc2nc(C)cc(N[C@@H](Cc3ccccc3)C(=O)NCCOc3ccccc3)n2)c1`, “inactive”.
Same read-out and setting: with `Fc1ccc(Nc2ccnc3cc(-c4ccc(CNCCN5CCOCC5)o4)ccc23)c(Cl)c1` the entry was “inactive”; with `CCNc1cc(C(=O)N[C@@H](Cc2ccccc2)[C@H](O)CNC2CCC(C(C)(C)C)CC2)cc(N2CCCC2=O)c1` (stereo partly drawn), “inactive”; with `Cc1ccc(-c2nnc(-c3ccc(C(=O)NC4CCN(Cc5ccc(C#N)cc5)CC4)cc3)o2)cc1Br`, “inactive”.
The same measure, in the same setting: with `O=C(Nc1cc(F)cc(F)c1)N1CCOC(CCN2CCC3(CCc4ccccc43)CC2)(c2ccc(Cl)c(Cl)c2)C1` (stereo not drawn) the entry was “inactive”; with `CCCC(CNCc1cccc(I)c1)CNc1cc(=O)c2ccccc2[nH]1` (stereo not drawn), “inactive”.
For the compound `COc1ccc2nccc([C@@H](O)CN3CC[C@H](NCc4nc5c(cc4F)SCC(=O)N5)[C@H](F)C3)c2c1`, the result was inactive.
Still for that read-out and setting: with `Cc1ccc(F)c(C(=O)Nc2cccc(-c3nn4ccccc4c3-c3ccnc(Nc4cccc(F)c4)n3)c2)c1F` the entry was “inactive”; with `Cc1cc(C(=O)OCC(N)=O)c(C)n1-c1ccc(F)cc1`, “inactive”.
On the same count and under the same terms, with `Cc1cccc2[nH]c(-c3ccc(-c4cccc(CNCCN(C)C)c4)cc3)nc12` the entry was “inactive”.
On the same count and under the same terms, with `CNC(=O)c1ccccc1Nc1nc(Nc2cccnc2)ncc1C` the entry was “inactive”.
In the case of `CCCOc1ccc(C(F)(F)F)cc1NC(=O)c1nc2nc(C)cc(C)n2n1`, the outcome was inactive.
Take `COc1ccc2ncc(F)c(CCN3C[C@H](CNCc4ccc5oc(=O)ccc5c4)[C@H](O)C3)c2n1`: the result was inactive.
On to `CC(Oc1ccc(Cl)cc1)C(=O)Nc1cc(C(F)(F)F)ccc1-n1cncn1` (stereo not drawn), for which the result was inactive.
Still for that read-out and setting: with `Cc1ncc(CN2CCC(C(=O)Nc3ccc(-c4nc5ccccc5o4)cc3)CC2)s1` the entry was “inactive”; with `CC(C)(CNC(=O)[C@@H]1CCCN(CCOc2ccc(Cl)cc2)C1)c1nc(-c2ccc(Cl)c(O)c2)c(-c2ccncc2)[nH]1`, “inactive”.
